Most compounds without a hit are left out; they make up all but 1.5% or so of the library.
MbtI inh = blocks the Mycobacterium tuberculosis siderophore enzyme MbtI | P9WFX0 | purified MbtI enzyme, fluorescence intensity read-out | inhibition, % (test concentration not listed) | hit rate 0.89% among 100,000; in the data active = inhibition mostly above about 56%, no sharp cut-off; inactive = mostly below about 77%
Mtb MenB inh = inhibitors of Mycobacterium tuberculosis MenB enzyme; MenB enzyme assay, absorbance read-out; inhibition, % (no concentration beside the values); hit rate 0.43% among 100,000; P9WNP5; AID 540299; in the data active = inhibition above about 21%, passing the limit was not always enough
Polio RdRp inh = poliovirus RNA polymerase inhibition; P03300; poliovirus polymerase elongation, fluorescence polarization; active compounds read low; % elongation, % (compound at 16.7 µg/mL); hit rate 0.66% among 150,000; AID 588519; in the data active = % elongation below about 90%
Target sequence (P03300 1749-2209 limits assumed): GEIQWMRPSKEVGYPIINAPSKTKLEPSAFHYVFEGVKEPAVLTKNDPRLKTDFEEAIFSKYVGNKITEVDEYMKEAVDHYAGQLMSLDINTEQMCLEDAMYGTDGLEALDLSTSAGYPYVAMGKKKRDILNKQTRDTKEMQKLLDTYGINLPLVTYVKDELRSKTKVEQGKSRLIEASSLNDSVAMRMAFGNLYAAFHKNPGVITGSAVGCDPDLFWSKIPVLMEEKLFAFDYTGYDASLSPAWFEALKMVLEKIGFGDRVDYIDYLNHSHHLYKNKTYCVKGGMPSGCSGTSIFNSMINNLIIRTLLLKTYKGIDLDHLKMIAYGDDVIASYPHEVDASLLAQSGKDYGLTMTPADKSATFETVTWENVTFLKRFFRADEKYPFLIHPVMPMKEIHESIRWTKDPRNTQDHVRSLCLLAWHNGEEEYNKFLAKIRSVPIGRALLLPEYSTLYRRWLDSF
AID504770 = growth inhibitors of E. coli YBA685 in a screen for V. cholerae RctB (chromosome II replication) inhibitors. E. coli YBA685 rctB-dependent plasmid, OD600 growth, 3 h; active compounds read low. z-score (no concentration beside the values). hit rate 0.27% among 130,000. AID 504770; in the data active = z-score below about -2, passing the limit was not always enough
Numbers stand for hits; 0 = inactive; - = no result shown.

SMILES	MbtI inh	Mtb MenB inh	Polio RdRp inh	AID504770
Nc1nnc2cc(C(=O)c3cc(F)ccc3O)cnn12	0	0	0	0
S=c1[nH]ncn1/N=C/c1ccccc1	86	0	0	0
O=C(COc1ccc(Cl)cc1Cl)NO	-	-	-	-5.4
COc1ccc(OC)c(NC(=S)NCCN2CCOCC2)c1	0	0	0	0
O=c1[nH][nH]c(=S)n1CCc1ccccc1	68	0	0	0
CNc1ccccc1C(=O)N/C(N)=N\c1nc(C)c2ccccc2n1	0	0	0	0
Cc1cc(F)ccc1NC(=O)Cc1ccc(S(=O)(=O)N2CCCC2)s1	0	0	0	0
COc1ccc(N2C(=O)C=CC2=O)cc1OC	94	-	0	0
CCc1ccc(CNC(=O)CCC(=O)n2ncc3ccccc32)cc1	0	0	0	0
Cc1cccc(NC(=O)CSc2nncc(=O)[nH]2)c1	58	0	0	0
CC(CC1CC(C)(C)OC1=O)c1nc(=S)[nH][nH]1 (stereo not given)	64	0	0	0
CC(C)NC(=O)c1ccc(-c2ccc(F)cc2)o1	0	30	0	0
CC1CN(Cn2c(=S)oc3ccccc32)CC(C)O1 (stereo not given)	0	0	90	0
O=C1C=C/C(=N/N(Cc2ccccc2)c2ccccc2)O1	90.3	0	0	0
CSc1ncc(C)cc1C#N	-	-	-	0
CNc1c(C(=O)c2ccc(OC)c(OC)c2)sc(N)c1C#N	-	0	0	0
CC(C)N(C)NC(=S)Nc1ccccc1	0	41	0	0
COc1ccc2cc(-c3nc4ccccc4s3)c(=O)oc2c1	-	-	-	0
COC(=O)C1=NC=CN2CCS(=O)(=O)N=C12	0	0	-	0
O=C1C=CC(=O)N1c1ccccc1C(F)(F)F	98	-	0	-2.5
CN(C)CCCNCc1ccco1	0	0	0	0
CCOC(=O)Oc1cc2oc(=O)sc2cc1Cl	0	0	0	0
CCNc1nc(C)nc2sc(CC)cc12	-	32	0	0
N#Cc1c(SCCCOc2ccccc2)sc2c(=O)[nH]c(=O)[nH]c12	-	21	0	0
O=C1C=CC(=O)N1c1ccccc1Sc1ccccc1	99	-	0	0
SMILES	MbtI inh	Mtb MenB inh	Polio RdRp inh	AID504770
NC(=O)c1c(O)c2c([nH]c1=O)CCCC2	0	0	0	0
O=C(c1nnc(Cc2ccc(F)cc2Cl)o1)N1CCCC1	0	0	0	0
O=C1NN=C(c2ccccc2)Cn2c1cc1ccccc12	0	0	0	0
CCOC(=O)c1c(C)c(C)c(C)[nH]c1=S	91	0	0	0
NS(=O)(=O)c1cccc(S(=O)(=O)c2ccc(Cl)c(Cl)c2)c1	67.0	0	0	0
COC(=O)c1sc(C(=O)OC)c(O)c1O	0	-	-	0
N#Cc1ccc(OC(C(F)(F)F)C(F)(F)F)cc1C#N	0	0	0	0
CCc1nn(C(=O)c2ccccc2)c2c1C(=O)CC(C)(C)C2	0	-	0	0
O=C(NCC(=O)N1CCN(S(=O)(=O)c2ccc3c(c2)OCCCO3)CC1)c1ccccc1	0	0	0	0
Cc1cnc2c(c1)N1CCC2CC1	0	39	0	0
Cn1c(SCC(=O)O)nc2ccccc21	0	37	0	0
COC(=O)C(C)N(C#N)c1nc(C)cc(C)n1 (stereo not given)	0	-	-	0
Cc1[nH]c(=S)[nH]c1Cc1ccccc1	96	0	-	0
C=COC(=O)CSc1nc(C)cc(C)c1C#N	-	0	86.0	0
O=C(Nc1ccccc1)n1nccc1-c1sccc1Cl	-	-	-	0
CCOC(=O)CCc1c(CC(=O)OCC)c[nH]c1/C=N/O	0	0	50	0
Nc1ccc(SCC(=O)O)c(C(=O)O)c1	-	-	-	0
CC(C)C(C)(C#N)NC(=O)CSc1nc(N)cc(=O)[nH]1 (stereo not given)	0	0	0	0
Cc1nn(-c2ccccc2)c(C)c1/C=C/C(=O)OCC(=O)Nc1c(C#N)oc2ccccc12	0	0	0	0
Cc1ccc(C)n1-c1ccc(C(=O)NCC(=O)O)cc1	0	0	69	0
CC(Sc1nnc(Nc2ccc(Oc3ccccc3)cc2)s1)C(=O)NC(C)(C#N)C(C)C (stereo not given)	0	0	0	0
CC(C)Cn1c(=S)[nH]c2ccccc21	0	0	0	0
COc1ccc(OCC(=O)NCCO)cc1	0	35	0	0
O=C1CC(Sc2ccccc2)C(=O)N1c1ccccc1 (stereo not given)	64.5	0	0	0
CCC1CCCCN1CCCNC(=O)c1cn(C)c2ccc(S(=O)(=O)N(C)C3CCCCC3)cc2c1=O (stereo not given)	-	-	30.0	-
SMILES	MbtI inh	Mtb MenB inh	Polio RdRp inh	AID504770
CC12C=CC(CO)(O1)C1C(=O)N(c3ccc(Br)cc3)C(=O)C12 (stereo not given)	101	0	0	0
O=C1NC(=Nc2ccccc2)CS1	0	0	0	0
NC(=O)COC(=O)c1n[nH]c2ccccc12	0	0	0	-3.5
Cc1cc(C)c(C#N)c(SCC(=O)OC(C)C)n1	0	0	0	0
CSc1nc2ccccc2n1CN1CCN(CC(=O)Nc2ccccc2Cl)CC1	0	0	0	0
COc1ccccc1C1=NN(C(=S)Nc2ccccc2)C(c2ccco2)C1 (stereo not given)	73	0	0	0
CSc1cccc(N2C(=O)C=CC2=O)c1	-	-	-	-2.2
COc1ccccc1-n1cc(C(=O)c2ccccc2O)cc(C#N)c1=O	96	0	0	0
Cn1c(CCC(=O)NCc2ccc(F)cc2)nc2cc(S(=O)(=O)N3CCCCC3)ccc21	0	0	-	0
CN(C)C(=O)COc1ncnc2ccccc12	0	-	0	0
O=C1N=c2ccccc2=C1c1sc(=S)[nH]c1O	84.5	0	0	0
Cc1ccc(C(=O)O)o1	0	-	0	0
CCCCn1c(=S)[nH]c2sc3c(c2c1=O)CCCC3	0	0	0	0
CCN(CC)C(=S)SSC(=S)N(CC)CC	98	0	0	0
CN(C)CCNc1ncnc2sc(-c3ccccc3)cc12	0	0	87	0
S=c1[nH]cc2ccccn12	0	0	0	0
O=C1NC(=Nc2ccccc2)S/C1=C/C=C/c1ccco1	0	0	0	0
O=C(NCCc1ccccc1)c1noc2c1CCCC2	0	0	0	0
Clc1cc2c(cc1Cl)Nc1cc(Cl)c(Cl)cc1N2	95	0	0	0
CN(CC(=O)Nc1ccc(N2CCOCC2)cc1)Cn1nc(Nc2ccccc2F)sc1=S	99	0	0	0
CCCCCn1c(=O)c2ccccc2n2c(Cn3nnc(-c4ccccc4)n3)nnc12	0	0	0	0
Cc1cccc(C)c1NC(=O)CS(=O)(=O)c1cccc2nsnc12	-	-	-	0
CCOC(=O)c1cn(CC)c2cc(N3CCCC3)c(F)cc2c1=O	0	0	0	0
O=c1[nH]c2cc3c(cc2[nH]1)OCCO3	0	37	0	0
Cc1ccc(S(=O)(=O)N(C)c2nc3ccccc3nc2SCC#N)cc1	98	0	0	0
C=CCNc1cc(C)nc2nncn12	0	0	0	0
Cc1cc(C)cc(NC(=O)c2sc3nc(-c4cc5ccccc5oc4=O)[nH]c(=O)c3c2C)c1	-	-	0	-

Screening results as filed in PubChem.
